According to PubChem BioAssay AID1347420 (Sanford-Burnham Center for Chemical Genomics, 2020):
Out of some 1,300 compounds screened, about 980 (75%) were called active. Inconclusive results (about 4%) are left out. Some of the results follow. Unmarked numbers belong to inactive results. Residues, ends and D or L forms follow the SMILES beside them. *: point of attachment. Cbz = O=C(OCc1ccccc1)*

These compounds were tested against Sulfhydryl oxidase 1 (Homo sapiens) (UniProt O00391) (assay: QSOX1 enzyme inhibitors, primary screen, biochemical, HyperBlu H2O2 luminescence, HTS (AID 1347420; further: values above 100% were filed as inconclusive)). Conditions: recombinant QSOX1, HyperBlu H2O2 luminescence; at 12.5 µM; active compounds read high; active = any value above zero.
Chain of Sulfhydryl oxidase 1 (Homo sapiens) (O00391 whole entry, looked up): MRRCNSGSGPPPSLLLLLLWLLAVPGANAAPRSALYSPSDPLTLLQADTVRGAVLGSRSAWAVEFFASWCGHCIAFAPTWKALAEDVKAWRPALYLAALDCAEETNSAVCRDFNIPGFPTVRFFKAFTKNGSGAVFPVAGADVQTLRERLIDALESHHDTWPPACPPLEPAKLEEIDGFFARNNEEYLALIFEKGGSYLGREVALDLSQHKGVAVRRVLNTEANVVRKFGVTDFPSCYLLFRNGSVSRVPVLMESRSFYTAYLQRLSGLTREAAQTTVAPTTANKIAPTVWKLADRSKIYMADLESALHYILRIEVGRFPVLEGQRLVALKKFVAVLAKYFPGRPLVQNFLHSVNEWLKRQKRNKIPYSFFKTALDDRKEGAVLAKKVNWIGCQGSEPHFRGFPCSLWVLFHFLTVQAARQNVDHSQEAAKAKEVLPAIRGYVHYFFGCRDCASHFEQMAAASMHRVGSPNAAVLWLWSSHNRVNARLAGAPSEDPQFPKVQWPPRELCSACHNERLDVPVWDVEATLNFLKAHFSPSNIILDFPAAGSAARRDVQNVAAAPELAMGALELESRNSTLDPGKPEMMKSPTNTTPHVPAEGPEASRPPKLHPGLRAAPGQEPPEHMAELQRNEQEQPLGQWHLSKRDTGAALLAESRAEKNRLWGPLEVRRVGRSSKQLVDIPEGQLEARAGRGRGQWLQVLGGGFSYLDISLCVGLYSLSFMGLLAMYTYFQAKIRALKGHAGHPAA
For C=C1C[C@@]23CC[C@H]4[C@@](C)(CCC[C@@]4(C)C(=O)O)[C@@H]2CC[C@]1(O)C3, the inhibition was 9% (active). Compound COC(=O)C(N)Cc1ccc(Cl)cc1 (stereo not drawn) has an inhibition of -8.3%. For Cc1nc(N=NC2=[C+]C3=C(C=C([N+](=O)[O-])[C+]=C3S(=O)(=O)[O-])C(S(=O)(=O)[O-])=[C+]2)c(COP(=O)([O-])O)c(C=O)c1O, the inhibition was 53.8% (active). In the case of Clc1ccc(N2CCN(Cc3c[nH]c4ncccc34)CC2)cc1, the inhibition is reported as 12.6% (active). With CSc1ccccc1N1CCN(CCCCCC(=O)NC2CCCc3ccccc32)CC1 (stereo not drawn) the inhibition was 11.3% (active). CCN1/C(=C/C(C)=O)Sc2ccc(OC)cc21 was tested, and the inhibition was 58.1% (active). With O=c1ccn([C@@H]2O[C@H](COP(=O)(O)OP(=O)(O)O)[C@@H](O)[C@H]2O)c(=O)[nH]1 the inhibition was -0.8%. For OC[C@H]1O[C@@H](n2cnc3cncnc32)[C@H](O)[C@@H]1O, the inhibition was 17% (active). NC(N)=NCCCCN=C(N)N was tested, and the inhibition was 7% (active). In the case of CCN1CCC[C@H]1CNC(=O)c1c(O)c(Cl)cc(Cl)c1OC, the inhibition is reported as 14.4% (active). In the case of Cc1ccccc1N1C(=O)c2cc(S(N)(=O)=O)c(Cl)cc2NC1C (stereo not drawn), the inhibition is reported as 9.2% (active). O=C(O)C1CCCN(CCC=C(c2ccccc2)c2ccccc2)C1 (stereo not drawn) was tested, and the inhibition was 3.5% (active). With CC(=O)OCC1=C(C(=O)O)N2C(=O)[C@@H](NC(=O)Cc3cccs3)[C@H]2SC1 the inhibition was 11.8% (active). For CN=C(N)NCCC[C@H](N)C(=O)O, the inhibition was 1.3% (active). S=C([S-])OC1CC2C[C+]1C1CCCC21 (stereo not drawn) was tested, and the inhibition was 1.4% (active). With Cc1ccc(S(=O)(=O)/C=C/C#N)cc1 the inhibition was 10.5% (active). For COc1ccccc1OCCNCC(O)COc1cccc2[nH]c3ccccc3c12 (stereo not drawn), the inhibition was 11% (active). In the case of Clc1nccc2c1ccc1ccccc12, the inhibition is reported as 5.5% (active). For Cc1cccc(C)c1OCC(C)N (stereo not drawn), the inhibition was -6%. For CCCCNc1c(C(=O)OCC)c(C)nc2c1cnn2CC, the inhibition was 12.7% (active). In the case of O=c1n(CCCN2CCN(c3cccc(Cl)c3)CC2)nc2ccccn12, the inhibition is reported as 45.2% (active). In the case of NC(=O)c1cnccn1, the inhibition is reported as 6.1% (active). Work on CCOC(=O)C1=C(C)NC(C)=C(C(=O)OCC)C1c1c(F)c(F)c(F)c(F)c1F yielded an inhibition of -4.7%. In the case of CNC(=O)Oc1ccc2c(c1)[C@]1(C)CCN(C)[C@@H]1N2C, the inhibition is reported as 17.7% (active). For O=C1NCC2(CCN(CCc3ccccc3)CC2)O1, the inhibition was 10.5% (active). With COCCCC/C(=N\OCCN)c1ccc(C(F)(F)F)cc1 the inhibition was 9.6% (active). In the case of O=C(c1ccccc1)c1ccc2n1CCC2C(=O)O (stereo not drawn), the inhibition is reported as 12.6% (active). CCCCCCCCCCCCCCCCCCNC(=O)OCC(COP(=O)([O-])OCC[n+]1ccsc1)OC (stereo not drawn) was tested, and the inhibition was 10.6% (active). O=C(O)CCCCCCCC(=O)O was tested, and the inhibition was 11.4% (active). COC(=O)[C@@H](N)Cc1ccc(O)c(O)c1 was tested, and the inhibition was 48.2% (active). With COc1ccc(CN(CCN(C)C)c2ccccn2)cc1 the inhibition was 36.6% (active). NC(Cc1ccc(Cl)cc1)C(=O)O (stereo not drawn) was tested, and the inhibition was 6.1% (active). CCCCCCCCCCCCCCC[C@H](O)[C@H](N)CO was tested, and the inhibition was 18.5% (active). In the case of CC1=NS(=O)(=O)c2cc(Cl)ccc2N1, the inhibition is reported as 34.8% (active). O=C(O)[C@H]1NCCC[C@H]1C(=O)O showed an inhibition of -4.7%. Nc1nnc(-c2cccc(Cl)c2Cl)c(N)n1 was tested, and the inhibition was 4.9% (active). For NS(=O)(=O)C#Cc1ccccc1, the inhibition was 7% (active). With CCn1cc(C(=O)O)c(=O)c2cc(F)c(N3CCNC(C)C3)c(F)c21 (stereo not drawn) the inhibition was 12.8% (active). O=C1NCN(c2ccccc2)C12CCN(CCCC(c1ccc(F)cc1)c1ccc(F)cc1)CC2 was tested, and the inhibition was 9.4% (active). With Cc1cn([C@H]2C[C@@H](N=[N+]=[N-])[C@@H](CO)O2)c(=O)[nH]c1=O the inhibition was 18.1% (active). Compound NC(=O)c1cn(Cc2c(F)cccc2F)nn1 has an inhibition of -7.2%. CCC1(c2ccccc2)C(=O)NCNC1=O gave an inhibition of -13.9%. O=C(O)C1CN(CCCP(=O)(O)O)CCN1 (stereo not drawn) was tested, and the inhibition was 37% (active). CCN(CC)CCOCCOC(=O)C1(c2ccccc2)CCCC1 gave an inhibition of -2.7%. In the case of CC(C)(C)c1onc(OCP(=O)(O)O)c1CC(N)C(=O)O (stereo not drawn), the inhibition is reported as 24.4% (active). In the case of Cc1cccc(C)c1NC(=O)C(C)N (stereo not drawn), the inhibition is reported as 17.2% (active). CCN1C(=O)C=CC1=O was tested, and the inhibition was 12.3% (active). O=Nc1ccc2oc(=O)ccc2c1 was tested, and the inhibition was 85% (active). For COc1ccc2c(c1)c(CC(=O)O)c(C)n2C(=O)c1ccc(Cl)cc1, the inhibition was 15.5% (active). Work on COCCc1ccc(OCC(O)CNC(C)C)cc1 (stereo not drawn) yielded an inhibition of -17.5%. In the case of CN(C)CCC=C1c2ccccc2CCc2ccccc21, the inhibition is reported as 23.9% (active). In the case of OCCN1CCN(CCCN2c3ccccc3C=Cc3ccccc32)CC1, the inhibition is reported as 47.2% (active). In the case of NC(CO)C(=O)NNCc1ccc(O)c(O)c1O (stereo not drawn), the inhibition is reported as 24.2% (active). Compound CC(C)[C@H](NC(=O)OCc1ccccc1)C(=O)N[C@H](C=O)Cc1ccccc1 (Cbz-Val-Phe-aldehyde) has an inhibition of -15.7%. With NC(=Nc1ccccc1)NC(=O)c1nc(Cl)c(N)nc1N the inhibition was 13.3% (active). With CCCCCCCCCC(=O)NC(CN1CCOCC1)[C@H](O)c1ccccc1 (stereo partly drawn) the inhibition was -17.8%. O=C(O)c1cc2cc(F)ccc2[nH]1 was tested, and the inhibition was 1% (active). In the case of C=CCc1ccccc1OCC(O)CNC(C)C (stereo not drawn), the inhibition is reported as 1.7% (active). CN1CCC(=C2c3ccccc3C=Cc3ccccc32)CC1 showed an inhibition of -2.7%. CN(C(=O)CCCOc1ccc2[nH]c(=O)ccc2c1)C1CCCCC1 was tested, and the inhibition was 13.1% (active). With Nc1cc(Cl)c(NC2=NCCN2)c(Cl)c1 the inhibition was 23.9% (active). For CC1CNCCN1S(=O)(=O)c1cccc2cnccc12 (stereo not drawn), the inhibition was 37.4% (active). CC(=O)N[C@H](C(=O)O)C(C)(C)SN=O was tested, and the inhibition was 10.5% (active). Work on c1ccc(C2CN3CCSC3=N2)cc1 (stereo not drawn) yielded an inhibition of -12.3%. Compound CCCN(CCC)CCc1cccc2c1CC(=O)N2 has an inhibition of -8.3%. In the case of CN(C)CCN(Cc1cccs1)c1ccccn1, the inhibition is reported as 4.7% (active). CN1CCC(=C2c3ccccc3CC(=O)c3sccc32)CC1 was tested, and the inhibition was 6.3% (active). OC1(c2ccc(Cl)cc2)CCN(Cc2c[nH]c3ccccc23)CC1 was tested, and the inhibition was 14.4% (active). With O=C(OCCN1CCOCC1)C1(c2ccccc2)CCCCC1 the inhibition was 14.9% (active). With Brc1c(Br)c(Br)c2[nH]cnc2c1Br the inhibition was 18.9% (active). In the case of Clc1ccccc1C(c1ccccc1)(c1ccccc1)n1ccnc1, the inhibition is reported as -1.8%. With Fc1ccc(CN(C2=NCCN2)c2c(Cl)cccc2Cl)cc1 the inhibition was -1.5%. In the case of COc1ccccc1N1CCN(CCN(C(=O)C2CCCCC2)c2ccccn2)CC1, the inhibition is reported as 40.4% (active). With CCCCCCCCc1ccc(-c2ccc(C(=O)O)cc2)cc1 the inhibition was 14.5% (active). In the case of Nc1c2c(nc3ccccc13)CCCC2, the inhibition is reported as 20.5% (active). Work on CC(COc1ccccc1)N(CCCl)Cc1ccccc1 (stereo not drawn) yielded an inhibition of -3.7%. In the case of CCCCCCCCCCCCCCSCC(=O)O, the inhibition is reported as 9.4% (active). NCCNS(=O)(=O)c1cccc2c(Cl)cccc12 was tested, and the inhibition was 0.7% (active). In the case of NCCS(=O)O, the inhibition is reported as 4.2% (active). In the case of CC(=O)Oc1cc(C(C)C)c(OCCN(C)C)cc1C, the inhibition is reported as 0.5% (active). In the case of CCNC(=O)[C@H]1O[C@@H](n2cnc3c(N)nc(NCCc4ccc(CCC(=O)O)cc4)nc32)C(O)[C@H]1O (stereo partly drawn), the inhibition is reported as 45.5% (active). In the case of CC1CC2C3CCC4=CC(=O)C=C[C@]4(C)[C@@]3(F)[C@@H](O)C[C@]2(C)[C@@]1(O)C(=O)CO (stereo partly drawn), the inhibition is reported as 11.4% (active). For CN(C)C/C=C(/c1ccc(Br)cc1)c1cccnc1, the inhibition was -9.2%. In the case of O=C(O)c1cc(=O)c2c(Cl)cc(Cl)cc2[nH]1, the inhibition is reported as 23.5% (active). For COc1ccccc1N1CCN(CCN(C(=O)c2ccc(I)cc2)c2ccccn2)CC1, the inhibition was 28.5% (active). For NCCCC(N)(C(=O)O)C(F)F (stereo not drawn), the inhibition was 4.1% (active). In the case of CCOC(=O)c1ncn2c1CN(C)C(=O)c1cc(F)ccc1-2, the inhibition is reported as 11.8% (active). O=c1cc(-c2ccc(O)cc2)oc2cc(O)cc(O)c12 was tested, and the inhibition was 88.8% (active). In the case of CN1CCCC1CCOC(C)(c1ccccc1)c1ccc(Cl)cc1 (stereo not drawn), the inhibition is reported as 7.6% (active). Compound COc1cccc(OC)c1OCCNCC1CSc2ccccc2O1 (stereo not drawn) has an inhibition of -4.6%. In the case of N[C@H](C(=O)O)c1cc(O)cc(O)c1, the inhibition is reported as 5.6% (active). In the case of N=C(N)SCCc1cnc[nH]1, the inhibition is reported as -0.5%. With COc1ccc2c(c1)c(CC(=O)O)c(C)n2C(=O)c1ccccc1 the inhibition was 9% (active). C#CCN(C)CCCOc1ccc(Cl)cc1Cl was tested, and the inhibition was 6.1% (active). For O=C(O)CCc1nc(-c2ccccc2)c(-c2ccccc2)o1, the inhibition was -0.1%. In the case of CSC(N)=NCCC[C@H](N)C(=O)O, the inhibition is reported as 8% (active). For CC1(C)CCC=[N+]1[O-], the inhibition was 6.8% (active). Compound C#CCN(C)Cc1ccccc1 has an inhibition of -4.3%. In the case of COc1cc(OC)c(/C=C2/C(=O)Nc3ccccc32)c(OC)c1, the inhibition is reported as 44.2% (active). In the case of NCCS, the inhibition is reported as 28.5% (active). For Nc1ncnc2c1c(-c1ccc(Oc3ccccc3)cc1)cn2C1CCCC1, the inhibition was 7.6% (active). C#CCn1c(=O)c2c(ncn2C)n(C)c1=O was tested, and the inhibition was 4% (active). O[Si](CCCN1CCCCC1)(c1ccc(F)cc1)C1CCCCC1 (stereo not drawn) was tested, and the inhibition was 4.4% (active). In the case of Cc1nc2c([nH]1)c(=O)n(C)c(=O)n2Cc1ccco1, the inhibition is reported as 10.1% (active). Cn1ccnc1 was tested, and the inhibition was 9.1% (active). With O=C(c1ccc2c(c1)OCCO2)N1CCCCC1 the inhibition was 5.6% (active). CN1CCc2ccccc2Cc2[nH]c3ccccc3c2CC1 was tested, and the inhibition was 51.2% (active). With O=C(N[C@@H](Cc1ccccc1)C(=O)CCl)OCc1ccccc1 the inhibition was 0.2% (active).
